Results on 96 compounds are retold here after PubChem BioAssay AID463173 (ICCB-Longwood Screening Facility, Harvard Medical School, 2010).

About 4,300 (8.3%) of roughly 52,000 compounds were called active. Rule as the data show it: active = survival mostly below about 52% (no sharp cut-off); inactive = mostly above about 56%. This excerpt belongs to a sample that is enriched for actives.

For the experiment, the system named is DeltatarO mutant. The experiment is described as follows: S. aureus survival, RN4220 and DeltatarO strains – OD600, teichoic acid synthesis inhibitors, primary screen (AID 463173). The conditions noted are these: S. aureus RN4220 wild type/DeltatarO growth, OD600, 18 h, stronger effect = lower value, screened at 18.75 µg/mL (by protocol).
Take `COc1ccc(OCC(=O)Nc2nnc(S(=O)(=O)N3CCc4ccccc43)s2)cc1`: the survival was 70% (inactive).

In the case of `CCOc1ccc(NC(=O)CCS(=O)(=O)c2ccc3c(c2)n(C)c(=O)c(=O)n3C)cc1`, the survival was 87% (inactive).

Regarding `CC(=O)c1cccc(NC(=O)c2nc(-c3ccccc3)n(-c3ccccc3)n2)c1`, the survival was 56% (inactive).

With `Cc1ccc(-n2nc(C)c3c(C)c(CCC(=O)NCc4ccc(Cl)cc4)c(C)nc32)cc1`, the survival is 89% (inactive).

With `COc1cc(C(=O)Nc2cc(C)ccc2OCc2cc(=O)n3c(C)csc3n2)cc(OC)c1OC`, the survival was 58% (inactive).

With `COCCCNC(=O)CSc1nc2cc3c(cc2c(=O)n1CCCCCC(=O)NCc1ccc(OC)cc1)OCO3`, the survival is 6% (active).

For `CCOc1ccc(C(=O)N2CCC(c3nc(-c4ccc(S(=O)(=O)N5CCCC5)cc4)no3)CC2)cc1`, the survival is 92% (inactive).

As for `COc1ccc(-c2cc(C)no2)cc1S(=O)(=O)N1CCOc2ccccc21`, the survival is 73% (inactive).

Consider `Cc1cccc(N2CCN(C(c3ccccc3)c3nnc(-c4ccccc4Cl)o3)CC2)c1C` (stereo unspecified), for which the survival was 51% (inactive).

Take `Cc1cc(=O)n(Cc2cccc(Cl)c2)c2c1c(C)nn2C`: the survival was 102% (inactive).

Take `Cc1ccc(CCNC(=O)c2cc(-c3ccc(Cl)cc3)n[nH]2)cc1`: the survival is 69% (inactive).

For the compound `O=C(COc1ccccc1)Nc1ccc(C(=O)OCc2cc(=O)n3nc(C4CC4)sc3n2)cc1`, the survival was 76% (inactive).

For `Cc1ccc(NC(=O)Cn2c(=O)ccc3cc(S(=O)(=O)N4CCCC4)ccc32)cc1C`, the survival was 98% (inactive).

Regarding `CCOC(=O)c1c(NC(=O)c2ccccc2OCC)sc2c1CCC(CC)C2` (stereo unspecified), the survival is -2% (active).

As to `CCOC(=O)c1c(NC(=O)c2cc3ccccc3c(=O)o2)sc2c1CCC(C)C2` (stereo unspecified), the survival was 129% (inactive).

`COc1cc(NC(=O)Cn2cnc3sc(C)c(S(=O)(=O)N4CCC(C)CC4)c3c2=O)cc(OC)c1OC`: the survival is 111% (inactive).

On to `COc1ccc(CCNC(=O)CCn2c(=O)c3cccn3c3ccc(F)cc32)c(OC)c1OC`, for which the survival is 39% (active).

For `N#Cc1cc2c(=O)n3ccccc3nc2n(-c2nnc(SCc3ccccc3F)s2)c1=O`, the survival was 81% (inactive).

With `Cc1ccc(C(c2sc3nc(-c4ccco4)nn3c2O)N2CCN(Cc3ccccc3)CC2)cc1` (stereo unspecified), the survival is 112% (inactive).

Take `O=C(O)c1c2c(nc3ccc(F)cc13)CCCC2`: the survival is 89% (inactive).

With `Cc1ccccc1C(=O)Nc1nc2c(s1)CC(C(C)(C)C)CC2` (stereo unspecified), the survival was 115% (inactive).

With `Cc1c(Cl)cccc1NC(=O)CCOc1ccccc1`, the survival is 142% (inactive).

Take `CC(C)Nc1nc(NC(N)=O)nc(NC(C)C)n1`: the survival is 104% (inactive).

For `CCCSc1ncc(Cl)c(C(=O)Nc2ccc(OC)cc2OC)n1`, the survival was 46% (active).

As for `O=C(Cn1c(=O)c2cccn2c2ccc(F)cc21)Nc1cccc(F)c1`, the survival was 64% (inactive).

For the compound `CN(C)c1ccc(/C=C(/NC(=O)c2ccccc2)C(N)=O)cc1`, the survival is 86% (inactive).

In the case of `Cn1cnc(S(=O)(=O)N2CCCC(C(=O)NCc3ccccc3Cl)C2)c1` (stereo unspecified), the survival was 99% (inactive).

For `O=C(NCc1ccc(F)cc1)C1CCCCN1S(=O)(=O)c1ccc(F)cc1` (stereo unspecified), the survival was 32% (active).

As to `O=C(NC12CCC(O)C(SC1)/C2=N/O)c1ccccc1` (stereo unspecified), the survival was 98% (inactive).

Take `CCOc1ccc2oc(=O)cc(CN3CCN(Cc4ccc(F)cc4)CC3)c2c1`: the survival was 83% (inactive).

On to `CN(C(=O)CSc1nc2ccc(NC(=O)CCc3ccccc3)cc2s1)c1ccccc1`, for which the survival is 73% (inactive).

Turning to `CCCCC1CCC(C(=O)N2CC(=O)Nc3ccc(C)cc3C2c2ccc(F)cc2)CC1` (stereo unspecified), the survival was 126% (inactive).

With `COc1cccc(-n2c(=O)c3c(C)c(C(=O)N(C)C)sc3n(Cc3cccc(C)c3)c2=O)c1`, the survival was 37% (active).

For the compound `CC1=Nc2cc(C(=O)NC3CCCC3)ccc2Sc2ccc(Br)cc21`, the survival was 57% (inactive).

In the case of `CCN(CC)CCCNC(=O)Cc1ccc(NC(=O)N2CCCCc3ccccc32)cc1`, the survival was 79% (inactive).

In the case of `COc1ccc(NC(=O)CSc2oc(-c3ccc(C)cc3)nc2S(=O)(=O)c2ccc(C)cc2)c(OC)c1`, the survival was 60% (inactive).

As for `O=C(Nc1ccccc1)c1cc2sccc2n1Cc1ccccc1`, the survival is 87% (inactive).

Consider `O=C(c1cc(-c2ccc(Br)cc2)n[nH]1)N1CCN(S(=O)(=O)c2ccc(Br)cc2)CC1`, for which the survival is 79% (inactive).

`CCN(Cc1ccccc1)C(=O)CN1C(=O)COc2ccc(S(=O)(=O)N3CCOCC3)cc21`: the survival was 98% (inactive).

On to `COC(=O)c1cc(NS(=O)(=O)c2ccc3c(c2)OCCO3)ccc1Cl`, for which the survival was 65% (inactive).

For `CC(C)c1cccc(C(C)C)c1NS(=O)(=O)c1cccs1`, the survival is 41% (active).

In the case of `Cc1cccc(N(C)C(=O)Cn2cnc3nc4c(cc3c2=O)CCCC4)c1`, the survival is 17% (active).

For `COc1ccc(NC(=O)Cn2c(=O)n(-c3ccc(C)c(C)c3)c(=O)c3c(C)c(C)sc32)cc1`, the survival is 139% (inactive).

For `O=C(NCc1ccccc1)N1CCc2c(sc3c2CCCC3)C1c1ccccc1` (stereo unspecified), the survival was 75% (inactive).

Regarding `Cc1oc(C(C)(C)C)cc1C(=O)NCCO`, the survival was 77% (inactive).

As to `COc1ccccc1NC(=O)Cn1ccn(-c2cc(C)cc(C)c2)c(=O)c1=O`, the survival was 55% (inactive).

Consider `COc1nnc(-c2ccc(N3CCCCC3)c(NC(=O)c3ccc(C)cc3)c2)c2ccccc12`, for which the survival is 26% (active).

On to `COc1ccccc1CN(Cc1ccco1)c1cnc(S(C)(=O)=O)nc1C(=O)Nc1ccccc1Cl`, for which the survival was 46% (active).

Regarding `COC(=O)c1ccc(OCC2c3cc(OC)c(OC)cc3CCN2C(=O)c2ccc(F)cc2)cc1` (stereo unspecified), the survival was 76% (inactive).

On to `Cc1ccc(Cn2c(CNS(=O)(=O)c3ccc(F)c(Cl)c3)nc3cccnc32)cc1`, for which the survival is 126% (inactive).

As for `C=C(C)CSc1nc2sc3c(c2c(=O)n1-c1ccccc1)CCC(C)C3` (stereo unspecified), the survival is 84% (inactive).

For `Cc1ccccc1CN1C(=O)C(O)(c2c[nH]c3ccccc23)c2cc(Cl)ccc21` (stereo unspecified), the survival was -2% (active).

For `COc1ccc(OC)c(C(=O)CC2(O)C(=O)N(Cc3ccccc3C)c3ccccc32)c1` (stereo unspecified), the survival was 165% (inactive).

Turning to `Cn1c(=O)c2c(n3ncnc13)NC(=O)CC2c1cccc(F)c1` (stereo unspecified), the survival was 66% (inactive).

Take `CCCOc1cccc(C(=O)N(Cc2cc(OC)c(OC)c(OC)c2)C2CCS(=O)(=O)C2)c1` (stereo unspecified): the survival was 43% (active).

For `Cc1nnc(NCc2ccccc2)c2c1nnn2Cc1ccccc1Cl`, the survival is 92% (inactive).

As for `CCc1ccc(OC(C)C(=O)Nc2c(C(=O)c3ccccc3)oc3ccccc23)cc1` (stereo unspecified), the survival is 38% (inactive).

As for `COc1ccc(-n2c(SCc3nc(-c4ccc(C)cc4)no3)nnc2-c2ccccc2)cc1`, the survival was 60% (inactive).

`CCOC(=O)c1c(NC(=O)c2ccc(S(=O)(=O)N(CCOC)CCOC)cc2)sc2c1CC(C)(C)NC2(C)C`: the survival is 78% (inactive).

In the case of `NS(=O)(=O)c1ccc(Nc2nc3nonc3nc2Nc2ccc(S(N)(=O)=O)cc2)cc1`, the survival is 122% (inactive).

As to `COc1ccc(-c2cc(C(=O)NC(C)c3ccccc3)c3cc(C(C)C)ccc3n2)cc1` (stereo unspecified), the survival was 101% (inactive).

With `Cc1cccc(Cc2c(C)nc3nc(SCc4ccccc4Cl)nn3c2C)c1`, the survival was -9% (active).

Consider `c1coc(CNc2ncnc3sc4c(c23)CCCC4)c1`, for which the survival is 107% (inactive).

`CCOc1ccc(CC(=O)Nc2cccc(-c3nc4cccnc4s3)c2C)cc1`: the survival is 90% (inactive).

Turning to `CC1=C(C(=O)Nc2ccc(C)cc2C)C(c2ccccc2)n2ncc(C(=O)Nc3ccccc3)c2N1` (stereo unspecified), the survival is 58% (inactive).

Regarding `Cc1ccc2oc(=O)n(CCNC(=O)Nc3ccccc3C)c2c1`, the survival is 109% (inactive).

With `Cc1c(Cl)cccc1-n1ncc(C(=O)NC2CCCC2)c1C1CCN(C(=O)OC(C)(C)C)CC1`, the survival was 102% (inactive).

Take `CCc1ccccc1NC(c1nnc(-c2cccc(F)c2)o1)c1ccc(F)cc1Cl` (stereo unspecified): the survival was 96% (inactive).

For the compound `CCCN(CCC)c1nn2c(=O)c(C(=O)NCc3cccc(OC)c3)cnc2s1`, the survival is 84% (inactive).

Consider `CCOC(=O)c1[nH]c2ccccc2c1NC(=O)c1ccc(OC)c(OC)c1`, for which the survival was 131% (inactive).

For the compound `O=C(O)CCN1C(=O)CSC1=O`, the survival is 72% (inactive).

For the compound `CCSc1nc2ccccc2c(OCc2cc(C(=O)OC)ccc2OC)c1C(=O)OC`, the survival is -12% (active).

Regarding `CC(=O)c1cccc(NS(=O)(=O)c2cccc(S(=O)(=O)c3ccc(Br)cc3)c2)c1`, the survival is 55% (inactive).

Turning to `COc1cc(CN(C(=O)COc2ccc(C)c(C)c2)c2ccccn2)cc(OC)c1OC`, the survival was 71% (inactive).

`CCn1cnc2sc(C(=O)Nc3ccccc3)c(C)c2c1=O`: the survival is 87% (inactive).

Turning to `CCOc1ccc(C2c3c(-c4ccc(C)cc4)n[nH]c3C(=O)N2c2ccc(Cl)cc2)cc1` (stereo unspecified), the survival is 91% (inactive).

For the compound `COc1ccc(NC(=O)c2nnn(Cc3nc(-c4cc(OC)c(OC)c(OC)c4)oc3C)c2C)cc1`, the survival was 61% (inactive).

Turning to `CCCOc1ccc(C2C3CN(CC)CC=C3C(C#N)=C(N)C2(C#N)C#N)cc1OC` (stereo unspecified), the survival was 0% (active).

Take `O=C(CCn1c(=O)c2cccn2c2ccc(F)cc21)NCCc1ccccc1`: the survival is 42% (active).

Take `O=C(NCCc1ccccc1)c1ccc2c(c1)N(Cc1ccccc1Cl)C(=O)c1ccccc1S2`: the survival is 94% (inactive).

Consider `CCC(=O)N1c2ccccc2CC1C(=O)N1CCN(c2cccc(Cl)c2)CC1` (stereo unspecified), for which the survival was 77% (inactive).

Take `CCn1cnc2c(=O)oc3ccc(S(=O)(=O)Nc4ccc(OC)cc4)cc3c21`: the survival is 75% (inactive).

Turning to `CCc1ccc(NC(=O)C(CC)n2nnc(C(=O)OC)c2C(=O)OC)cc1` (stereo unspecified), the survival is -3% (active).

As to `COc1ccc2c(c1)cc1c(=O)n(CC(=O)NC3CCCCC3)nc(C)n12`, the survival is 70% (inactive).

Take `COCCNC(=O)C1CCN(Cc2cc3ccccc3n2Cc2ccc(C)cc2)CC1`: the survival was 99% (inactive).

For `Cc1cc(=O)n2c(C(=O)Nc3ccc(C)c(Cl)c3)c(C(=O)Nc3ccccc3)sc2n1`, the survival is 56% (active).

In the case of `COC(=O)Cn1c(=NC(=O)c2ccc3c(c2)OCCO3)sc2ccccc21`, the survival is 97% (inactive).

In the case of `COc1ccc(S(=O)(=O)N(CCc2ccccc2)CC(=O)Nc2cc(C)cc(C)c2)cc1OC`, the survival is 54% (inactive).

Turning to `Cc1ccc(Nc2c(-c3ccc(Br)o3)nc3ccccn23)cc1`, the survival is 112% (inactive).

In the case of `Cc1cccc(C)c1NC(=O)c1nc(S(C)(=O)=O)ncc1N(Cc1ccc(C(C)(C)C)cc1)Cc1ccco1`, the survival was 49% (inactive).

Consider `COc1cccc(-n2c(-c3ccco3)nc3c(cnn3-c3ccc(C)cc3)c2=O)c1`, for which the survival is 52% (active).

Consider `COc1ccc(OC)c(S(=O)(=O)NCCc2csc3nc(-c4ccccc4)nn23)c1`, for which the survival is -1% (active).

With `Cc1ccc(C)c(N2CCN(C(c3ccc(F)cc3)c3nnc(-c4ccccc4)o3)CC2)c1` (stereo unspecified), the survival was 16% (active).

With `CCN1CCN(CCCNC(=O)c2cc3c(s2)-c2c(C)cccc2OC3)CC1`, the survival was 102% (inactive).

Consider `Cc1c(Cl)cccc1NC(=O)c1cccc(NC(=O)N2CCSc3ncccc32)c1`, for which the survival is 80% (inactive).

On to `CCC(=O)N1c2ccc(S(=O)(=O)NCCc3ccccc3)cc2CC1C` (stereo unspecified), for which the survival was 77% (inactive).
